Reference: PubChem BioAssay (NCI)
This is part of a sample that, as a whole, favours compounds with a hit. Of some 83,000 tested, about 20% had one in any assay.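 Single-concentration screen, 48 h exposure, 96-well plates. Endpoint: percent growth. Below 10 = active.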 The source made the active and inactive calls.

Key:
Experiment in all cases: NCI-60 one-dose screen, 48 h (100 = growth as untreated, 0 = no growth, -100 = all killed)
Details in all cases: 10 µM unless noted
[1] = system: SK-MEL-2 melanoma
[2] = system: EKVX NSCLC
[3] = system: SN12C renal
[4] = system: UO-31 renal
[5] = system: TK-10 renal
[6] = system: ACHN renal
[7] = system: CAKI-1 renal
[8] = system: A498 renal
[9] = system: CCRF-CEM leukemia
[10] = system: MOLT-4 leukemia

Measured: growth

N#CSCC1CC(O)(c2ccccc2)CC(c2ccc(F)cc2)O1 (stereo not given)
active: [1] -54.6% | [3] -61.5% | [6] 9.51% | [7] -44.9% | [9] 7.42% | [10] -0.406%
inactive: [2] 34.2% | [4] 33.3% | [5] 59.7% | [8] 33.3%

CCCCCCCCCCCCCCCCCCOc1ccccc1CC(=O)OCC[N+](C)(C)C
active: [7] 9.52% | [9] 5.24% | [10] -7.37%
inactive: [1] 64.8% | [2] 46.9% | [3] 10% | [4] 61.3% | [5] 18% | [6] 55.8% | [8] 45.1%

CCN1C(=S)N(c2ccccc2)C2C1NN=c1s/c(=C3\C(=O)N(C(C)C)c4ccccc43)c(=O)n12 (stereo not given)
inactive: [1] 107% | [2] 101% | [3] 55.1% | [4] 80.5% | [5] 86.6% | [6] 80% | [7] 76.2% | [8] 97.5% | [9] 93.1% | [10] 91.1%

N#CC1=C(N)Oc2c(ccc3ccccc23)C1c1ccccc1 (stereo not given)
active: [9] 9.24%
inactive: [1] 43.1% | [2] 41.9% | [3] 32.5% | [4] 39.3% | [5] 46.8% | [6] 31.2% | [7] 18.1% | [8] 33.7% | [10] 14.6%

CC1CN(S(=O)(=O)c2oc(-c3ccc(Cl)cc3)nc2C#N)CC(C)O1 (stereo not given)
active: [5] -54% | [9] -2.97% | [10] -10.6%
inactive: [1] 75.5% | [2] 101% | [3] 85.5% | [4] 90.4% | [6] 28.1% | [7] 91.2% | [8] 78.7%

Cc1c(O)cc(-c2cnc(Nc3ccccc3)s2)c(O)c1C
inactive: [1] 99.4% | [2] 87.9% | [3] 94% | [4] 86.9% | [5] 134% | [6] 91.6% | [7] 86.9% | [8] 75.1% | [9] 78.5% | [10] 62.8%

Cc1cc(N2CCN(CCNc3ccnc4cc(Cl)ccc34)CC2)nc(N2CCOCC2)n1
inactive: [1] 83.8% | [2] 65.4% | [3] 73% | [4] 43.7% | [5] 84.9% | [6] 77.3% | [7] 57.9% | [8] 45.2% | [9] 75.5% | [10] 47.6%

Cc1cc(C(=O)Nc2ncc(Cc3cccc(C(F)(F)F)c3)s2)c2ccccc2n1
active: [1] -16% | [8] 0.174%
inactive: [2] 43.2% | [3] 47.7% | [4] 29% | [5] 49.5% | [6] 28.1% | [7] 13.3% | [9] 11.8% | [10] 14.9%

COCCn1cc(-c2nc(-c3cc4cccnc4[nH]3)cs2)c2cc(OC)ccc21
inactive: [1] 37.8% | [2] 16.9% | [3] 48.5% | [4] 10.9% | [6] 22.4% | [7] 34.4% | [9] 12.4% | [10] 26.6%
active: [5] -4.75% | [8] -0.329%

NC(=O)c1c(NC(=O)c2ccc3ccccc3c2)sc2c1CCC(=O)C2
inactive: [1] 103% | [2] 86.2% | [3] 50.5% | [4] 27.3% | [5] 95.7% | [6] 34.2% | [7] 16.3% | [8] 95.2% | [9] 15% | [10] 36.6%

O=C(CSc1nc2sc3c(c2c(=O)n1-c1ccccc1)CCCCC3)N/N=C/c1cccc([N+](=O)[O-])c1
inactive: [1] 90.2% | [2] 70.3% | [3] 66.8% | [4] 75.7% | [5] 96.2% | [6] 80.6% | [7] 60% | [8] 83.7% | [9] 76.6% | [10] 70.5%

CCN1CCN(C(=O)[C@]23CCC(C)(C)C[C@@H]2C2=CC[C@@H]4[C@@]5(C)CCC(=O)C(C)(C)[C@@H]5CC[C@@]4(C)[C@]2(C)CC3)CC1
active: [8] -7.95%
inactive: [1] 77.1% | [2] 63.3% | [3] 51.8% | [4] 34.1% | [5] 80.4% | [6] 65.7% | [7] 60% | [9] 37.5% | [10] 10.1%

O=c1c2cnn(-c3ccccc3)c2n2c(CN3CCOCC3)nnc2n1-c1ccccc1
inactive: [1] 79.1% | [2] 102% | [3] 104% | [4] 87.6% | [5] 71.4% | [6] 95.2% | [7] 92.4% | [8] 106% | [9] 96.8% | [10] 100%

CSc1nc2ccccc2cc1/C=C1/C=C(c2ccccc2)NC1=O
inactive: [1] 81% | [2] 84.9% | [3] 94.1% | [4] 91.9% | [5] 123% | [6] 102% | [7] 77.9% | [8] 69.9% | [9] 68.8% | [10] 36.3%

CNC(=O)c1[nH]cc(-c2ccc(OC)cc2)c1-c1cc(OC)c2c(c1OC)OCO2
inactive: [1] 105% | [2] 96.8% | [3] 96.8% | [4] 82.9% | [5] 108% | [6] 97.7% | [7] 83.6% | [8] 109% | [9] 101% | [10] 109%

NC(=O)CSc1oc(-c2ccccc2)nc1S(=O)(=O)c1ccc(Br)cc1
inactive: [1] 99.2% | [2] 95.4% | [3] 65.7% | [4] 59.7% | [5] 82.1% | [6] 64.4% | [7] 87.9% | [8] 61.4% | [9] 110% | [10] 89.2%

CCN(C)S(=O)(=O)Nc1cccc(Nc2ncnc3cc(NC(=O)CCl)ccc23)c1Cl
inactive: [1] 17.7% | [2] 18.4% | [8] 81.7%
active: [3] -27.9% | [4] -87.4% | [5] 1.2% | [6] -67.8% | [7] -15.4% | [9] 5.63% | [10] 5.41%

CN(C)c1ccc(C(=O)OCCCCCCl)cc1
inactive: [1] 94.7% | [2] 96.9% | [3] 96% | [4] 77.8% | [5] 96.5% | [6] 102% | [7] 89.1% | [8] 83.9% | [9] 122% | [10] 86.1%

Nc1cnc(C(=O)NNc2nc3cc(F)ccc3n3cccc23)cn1
active: [4] 8.25%
inactive: [1] 75% | [2] 26.2% | [3] 46.6% | [5] 51.3% | [6] 12.9% | [7] 29.5% | [8] 44.7% | [9] 21.4% | [10] 19%

O=C(NCc1ccc(Cl)cc1Cl)C1CCC(=O)N1c1cccs1 (stereo not given)
inactive: [1] 91.2% | [2] 91.3% | [3] 97.9% | [4] 83.1% | [5] 98.8% | [6] 95% | [7] 81.6% | [8] 85.2% | [9] 110% | [10] 98.1%

COc1ccc(OC)c(/C=N/Nc2ncnc3c2c(C)nn3C)c1
inactive: [1] 105% | [2] 94.8% | [3] 91.4% | [4] 82.9% | [5] 105% | [6] 105% | [7] 98.7% | [8] 64.4% | [9] 103% | [10] 93.9%

Cn1ccnc1C(=O)/C=C/c1ccc(C(=O)Nc2ccc(Cl)cc2)cc1
inactive: [1] 82.4% | [5] 16.9% | [8] 19.5%
active: [2] 8.52% | [3] 0.398% | [4] -74.7% | [6] -39.9% | [7] -2.07% | [9] 8.42% | [10] 5.13%

COc1ccc(Nc2nc(-c3cc(O)c(C)c(C)c3O)cs2)cc1
inactive: [1] 94.9% | [2] 89.2% | [3] 88.4% | [4] 74.7% | [5] 114% | [6] 82.2% | [7] 51.6% | [8] 101% | [9] 17.8% | [10] 25.7%

CCCNC(=O)Nc1ccc2cc3ccc(NC(=O)NCCC)cc3nc2c1
inactive: [1] 84.7% | [2] 97.8% | [3] 94.5% | [4] 76.1% | [5] 115% | [6] 78.1% | [7] 104% | [8] 71.4% | [9] 47.4% | [10] 84.8%

COc1ccc(/C=C(\C#N)n2nnc3ccc(Cl)cc32)cc1
inactive: [1] 62.9% | [2] 90% | [3] 52.4% | [4] 50.2% | [5] 77.6% | [6] 45.6% | [7] 46.3% | [8] 79.7% | [9] 45.5% | [10] 83.7%
